ST2 inh – blocks human ST2 binding to IL-33 | AlphaLISA ST2-Fc/biotin-IL-33 interaction, 1 h | 78,000 compounds, 2.3% hits | inhibition, % for hits at 17 µM | Q01638; in the data active = inhibition above about 30%
Target sequence (Q01638 whole entry, looked up): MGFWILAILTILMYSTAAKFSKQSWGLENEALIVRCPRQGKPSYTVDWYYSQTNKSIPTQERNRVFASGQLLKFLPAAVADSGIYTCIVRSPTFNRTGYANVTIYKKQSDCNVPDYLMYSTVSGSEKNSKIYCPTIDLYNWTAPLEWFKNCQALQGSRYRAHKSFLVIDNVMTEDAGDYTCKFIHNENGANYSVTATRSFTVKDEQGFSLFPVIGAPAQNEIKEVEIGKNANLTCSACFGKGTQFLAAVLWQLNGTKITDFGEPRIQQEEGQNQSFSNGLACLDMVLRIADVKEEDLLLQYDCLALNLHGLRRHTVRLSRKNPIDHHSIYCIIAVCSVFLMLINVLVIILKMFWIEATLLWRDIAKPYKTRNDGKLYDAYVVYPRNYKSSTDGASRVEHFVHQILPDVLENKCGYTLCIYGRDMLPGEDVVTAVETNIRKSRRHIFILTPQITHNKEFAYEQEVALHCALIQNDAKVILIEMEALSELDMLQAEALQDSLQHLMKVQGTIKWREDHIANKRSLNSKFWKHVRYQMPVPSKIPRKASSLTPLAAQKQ
Numbers without * were called inactive; i = inactive; ! = not active in a repeat. Many of the other results were omitted from the sample, so hits are more common in it than they were.

SMILES	ST2 inh
Cn1c(/C=C/c2ccc3c(c2)OCO3)c([N+](=O)[O-])c(=O)n(C)c1=O	i
O=C(CCCn1c(=O)[nH]c2ccsc2c1=O)Nc1ccccc1	i
Clc1ccc(CN2CCc3ccccc3C2)cc1Cl	i
Cc1ccc(C2=NN(C(=O)CCC(=O)O)C(c3ccc(Cl)cc3)C2)cc1 (stereo unspecified)	i
N#Cc1c(-c2ccccc2)cc(N2CCOCC2)n2c1nc1ccccc12	i
O=C(Cc1ccccc1)Nc1cccc(-c2nc3ccccc3s2)c1	i
CN1C(=O)N(Cc2ccccc2)C2(CCN(Cc3ccc(N(C)c4ccccc4)cc3)CC2)C1=O	i
CCCN=C(NS(=O)(=O)c1ccc(C)cc1)c1ccc(F)cc1	i
NNC(=O)C1C(=O)NCC1c1ccccc1 (stereo unspecified)	i
CN(Cc1ccccc1)S(=O)(=O)c1ccc(C(=O)Nc2nnc(-c3cccs3)o2)cc1	i
CCOc1ccc(-c2nc3cc(N=Cc4cc([N+](=O)[O-])ccc4O)ccc3o2)cc1	i
CCc1ccc(N2C(=O)c3ccccc3NC2c2cccc([N+](=O)[O-])c2)cc1 (stereo unspecified)	i
CC(C)C1(O)C=C2C(=O)CC3C(C)(C(=O)O)CCCC3(C)C2CC1 (stereo unspecified)	30%*
O=C(NCc1ccco1)/C(=C/c1ccc2c(c1)OCO2)NC(=O)c1ccc(Br)o1	i
COc1cc(/C=C/c2nc3ccccc3c(=O)n2-c2cccc([N+](=O)[O-])c2)ccc1O	i
Cc1nc(S(=O)(=O)N2C[C@@H]3[C@H](C2)[C@H]2CC[C@@H]3O2)cn1C	i
COc1ccc(S(=O)(=O)Nc2ccc(C)cc2)cc1C(=O)Nc1ccc(C)cc1	i
NC(=O)c1c(NC(=O)c2cc(C3CC3)on2)sc2c1CCCC2	i
COc1cc(C(=O)NCCOc2ccc(Cl)cc2)cc(OC)c1OC	i
FC(F)(F)c1ccc(N2CCN(Cc3ccccc3)CC2)nc1	i
O=C(N[C@H]1CCN2C(=O)c3cc(-c4cccc(C(F)(F)F)c4)ccc3NC(=O)[C@@H]2C1)c1ccncc1	i
O=C(O)C1CC=CCC1C(=O)Nc1ccccc1 (stereo unspecified)	i
COc1ccccc1OCC(=O)Nc1sc2c(c1C(N)=O)CCCC2	i
CCCn1c(=O)c2c(nc3n2CCN3c2ccc(Br)cc2)n(C)c1=O	i
O=C(NC1CCCCC1)C1CC1c1ccccc1 (stereo unspecified)	i
SMILES	ST2 inh
O=C(CCn1cnnc1)N1C[C@@H]2[C@@H]3CC[C@@H](C3)[C@@H]2C1	i
c1ccc(CCn2c3ccccc3c3nnc(SCCN4CCOCC4)nc32)cc1	i
CN1CCN(CC(=O)N2CCCc3c2c(=O)oc2ccc(OCc4ccccc4)cc32)CC1	39%*
O=C(Cn1cnc2scc(-c3ccccc3)c2c1=O)N1CCN(c2ccccc2F)CC1	i
COc1ccccc1OCc1nc(C#N)c(NCc2cccnc2)o1	i
COc1ccc2cc3cc(C(=O)Nc4cccc(SC)c4)oc3nc2c1	34%*!
c1ccc(-n2cc(CN3CCCCC3c3nccs3)c(-c3ccc4c(c3)OCO4)n2)cc1 (stereo unspecified)	i
Cc1ccc(CN2CCN(c3ccncc3F)CC2)cc1	i
O=C(Nc1cccc([N+](=O)[O-])c1)c1cc(S(=O)(=O)Nc2ccccc2)ccc1Cl	i
O=[N+]([O-])c1nn(-c2ccccc2)[n+]([O-])c1N1CCCCCC1	i
COc1cccc(NC(=O)N[C@H]2CCN3C(=O)[C@@H](Cc4ccccc4)NC(=O)[C@H]23)c1	i
C/C(=C\COc1ccc2ccc(=O)oc2c1)C/C=C/C(C)(C)O	i
COc1ccc(CCNC2=CC(=O)CC(c3ccccc3)C2)cc1OC (stereo unspecified)	i
O=c1[nH]nc(C[N+](=O)[O-])c2ccccc12	30%*
CCOc1ccc(-n2c(-c3ccco3)nc3c(cnn3-c3ccc(F)cc3)c2=O)cc1	33%*
CCC(=O)N1N=C(C)CC1(O)c1cccnc1 (stereo unspecified)	i
CCOc1cc(CN2CCCN(C)CC2)ccc1OC	i
Cc1ccc(S(=O)(=O)C2(C(=O)NC3CCCCCC3)CC2)cc1	i
O=C(CS(=O)(=O)c1cn(Cc2ccccc2Cl)c2ccccc12)NC1CCCCC1	32%*
Brc1ccc(-c2ncnn2-c2ccc(Br)nc2)cc1	i
Cc1cccc(N=Cc2c(Nc3cccc(C)c3)nc3ccccn3c2=O)c1	44%*
O=c1/c(=C/c2cccc([N+](=O)[O-])c2)sc2n1CN(c1ccc3c(c1)OCO3)CN=2	36%*
COc1cc(/C=C2/NC(=O)NC2=O)cc(OC)c1O	i
O=C(COCc1ccccc1)NCc1cnn2ccccc12	i
COc1ccc(Cl)cc1/C=C1\C(=O)N(c2ccc(Cl)c(C(=O)O)c2)N=C1C	74%*
SMILES	ST2 inh
Cc1ccc2c(C(=O)CN3CCOCC3)c(C)[nH]c2c1	32%*
Cc1ccc2c(c1)c1c3n2CCN(C(=O)c2ccccc2)C3CCC1 (stereo unspecified)	30%*
O=C(C1CCCO1)N1CCC(c2nn3c(C4CCCC4)nnc3s2)CC1 (stereo unspecified)	i
O=C(Nc1ccccc1O)c1cc2ccccc2oc1=O	34%*
O=c1[nH]c(/C=C\c2ccccc2Cl)nc2ccccc12	44%*
Cc1cccc(NC(=O)CCC2CCN(C(=O)C3=NN(C)C(=O)CC3)CC2)c1	i
O=C1NC(=Nc2ccccc2)SC1(CO)CO	i
Cc1c(C(=O)NC(C)C)oc2ccc(S(=O)(=O)N3CCOCC3)cc12	i
CCOC(=O)c1[nH]c2ccccc2c1NC(=O)CCC1CCCC1	i
